# Pf growth 96h = Primary qHTS for delayed death inhibitors of the malarial parasite plastid, 96 hour incubation | P. falciparum luciferase reporter growth, 96 h | Potency, µM (doses to about 28.7 µM), for the others: at the top dose activity change, negative = inhibition, most hits filed as inhibitors | 6.9% of 320,000 active | AID 504834, 2011; further: on the % scale 0 is the no-effect control and ±100 the full control effect
#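 P. falciparum expressing integrated firefly luciferase grown in erythrocytes (2% hematocrit, 0.05% parasitemia final) with compounds for 96 hours at 37 C, 5% CO2. Growth inhibition read as loss of luminescence after adding luciferase detection reagent.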
# Pf growth 48h = Primary qHTS for delayed death inhibitors of the malarial parasite plastid, 48 hour incubation; Potency, µM (titrated, usually from 28.7 µM), for the others: at the top dose activity change, negative = inhibition, most hits filed as inhibitors; 5.9% of 310,000 active; P. falciparum luciferase growth in erythrocytes, 48 h; AID 504832, 2011; further: on the % scale 0 is the no-effect control and ±100 the full control effect
#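 Parasite viability was followed by luminescence of a genomically integrated firefly luciferase. Cultures held 0.1% parasitemia at 2% hematocrit (final), incubated under 5% CO2 at 37 C.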
# AMA1 RON2 block = qHTS for Inhibitors of AMA1-RON; Towards Development of Antimalarial Drug Lead: Primary Screen. Plasmodium falciparum AMA1 (3D7) - RON2 peptide interaction. AlphaScreen AMA1-biotinylated RON2 peptide binding. Potency, µM (top dose mostly 58.2 µM), for inactives: top-dose activity change, negative = inhibition, usual class: inhibitors. 0.2% of 360,000 active. AID 720542, 2013;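 further: 0% = vehicle wells and -100% = peptide control; nearly all actives have a fitted effect of over 45% in size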
#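 AMA1 (3D7) with his tag at 25 nM final met compounds first, then biotinylated RON2 peptide at 25 nM; detection used donor plus acceptor beads, 10 µg/mL apiece, read by AlphaScreen after 30 min at room temperature.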
# SARS PLpro yeast = qHTS of Yeast-based Assay for SARS-CoV PLP; S. cerevisiae expressing SARS-CoV PLpro, growth rescue; Potency, µM (series often up to 32.9 µM), inactives show at the top dose activity, positive = growth rescue, usual class: activators; 0.19% of 330,000 active; AID 485353, 2010; calls by dose curve; further: 0% is about no effect; nearly all actives have a fitted effect of over 55% in size
# HCV inh = qHTS Assay for Inhibitors of Hepatitis C Virus (HCV); Potency, µM (titrated, usually from 41.8 µM), for the others: at the highest dose activity change, negative = inhibition, hits mostly inhibitors; Huh7.5.1 HCVcc-Cre infection, luciferase reporter, 44 h; 3.4% of 340,000 active; AID 651820, 2012; further: on the % scale 0 is the no-effect control and ±100 the full control effect
#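 HCVcc-Cre virus at an moi near 0.5 was added right after compound to cells cultured 4 h from seeding (1,000 cells/well). Luciferase activity was determined 44 h later, 15 min after substrate addition at RT.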
# NS1 function inh = qHTS Assay for Inhibitors of Influenza NS1 Protein Function. Potency, µM (highest dose often 46.1 µM), for the others: at the highest dose activity, positive = more growth. 0.4% of 270,000 active. AID 2326, 2010; calls by dose curve; further: actives are rising curves; nearly all actives have a fitted effect of over 50% in size
#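 A cell-based growth assay was used: compounds that relieve NS1-induced slow growth of budding yeast raise OD600. Assay medium was yeast nitrogen base with ammonium sulphate and -URA supplement, pH 6.0, with 2% galactose.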
# The depositor's hits bear a star; i = inactive; ? = inconclusive; · = not tested or not shown; [ ] = another dose, or the depositor's remark. Only some compounds are listed: those with a hit (about 12% of all), similar ones and a draw of the others. Unless noted, the call rests on the fitted dose curve; in most records, active means well fitted curve in the direction sought with a large enough effect; inconclusive means small, poorly fitted or top-dose-only effect, or another doubt; inactive means no such curve, though single readings can be large; an effect the other way counts as inactive or inconclusive. Potency means the concentration at half of the fitted maximal effect.
SMILES,Pf growth 96h,Pf growth 48h,AMA1 RON2 block,SARS PLpro yeast,HCV inh,NS1 function inh
S=c1[nH]c2ccccc2n1CCOc1ccccc1,?,?,45%,2%,-11%,-9%
O=C(O)/C=C/C(=O)OC1CC2CCC1C2 (configuration not stated),5%,-2%,1%,0%,23%,1%
CCN1C(=O)[C@H]2[C@@H](c3ccc(SC4CCCCC4)c(OC)c3)N3CCCC[C@@]3(C(=O)OC)[C@H]2C1=O,12µM*,3.7µM*,-20%,3%,2%,·
O=C(C1CCC1)N1CCCc2cc(S(=O)(=O)N3CCN(c4ccccc4)CC3)ccc21,7%,-14%,-19%,-11%,?,?
COc1ccc2[nH]c(=O)c(CN(Cc3cccs3)C(=S)Nc3cccc(C)c3)cc2c1,?,15µM*,-9%,-2%,?,12%
CC1=NN(C(=S)Nc2ccccc2)C(c2ccccc2)C1 (configuration not stated),2.6µM*,9.3µM*,-10%,27%,25%,-5%
CCN1CCN(c2ccc(S(=O)(=O)N3CCCCC3)cc2NC(=O)/C=C/c2ccc(OC(F)F)cc2)CC1,4.1µM*,9.3µM*,-24%,0%,?,·
COc1ccc(-c2cnc(SCC(=O)Nc3cc(C)on3)n2Cc2ccco2)cc1,·,?,-29%,-4%,-23%,-68%
COc1ccc(CCNC(=O)c2cc(C3CC3)nc3c2cnn3C(C)C)cc1OC,2.3µM*,?,-3%,-3%,?,·
COCC(=O)N1CCC(Oc2ccc(C(=O)N3CCSCC3)cc2)CC1,34%,18%,-20%,-3%,9%,3%
O=C(Nc1cccc(-c2cn3ccsc3n2)c1)c1ccccc1,7%,90%,-11%,0%,25µM*,-102%
Cc1ccccc1NC(=O)/C=C/c1ccc([N+](=O)[O-])s1,12µM*,7.4µM*,0%,-20%,10µM*,0%
O=C(NC1CCN(S(=O)(=O)c2ccccc2)CC1)c1ccccc1,15µM*,10%,1%,-2%,-4%,6%
O=C(c1ccccc1F)N1CCN(S(=O)(=O)c2ccc(S(=O)(=O)N3CCCCCC3)cc2)CC1,-4%,12µM*,-9%,-3%,4%,-7%
CCCCCN=C(N)N/N=C/c1c[nH]c2ccc(OC)cc12,3µM*,3µM*,-8%,·,?,·
O=C(CSc1nnc(NC(=O)c2cccc(Cl)c2)s1)NCC1CCCO1 (configuration not stated),-6%,22%,7%,-2%,-7%,16%
COc1ccc(CNCC(O)(c2ccccc2)c2ccccc2)cc1,0%,0%,-2%,1%,-7%,-1%
Cc1nn(-c2ccccc2)c(C)c1NC(=O)COC(=O)CCc1ccccc1,·,·,4%,·,11%,·
CCOC(=O)C1=C(C)NC(C)=C(C(=O)OC)C1c1cccc([N+](=O)[O-])c1 (configuration not stated),?,5.9µM*,-11%,6%,?,-31%
Cc1ccc(/C=N/NC(=O)c2c(-c3ccccc3)noc2C)o1,-2%,3%,1%[2.32 µM],5%,0%,2%
O=C(NCc1ccccc1)c1ccc(CN2CCC(Cc3ccccc3)CC2)cc1,-4%,13µM*,-11%,-1%,10µM*,9%
CCOC(=O)/C=c1\s/c(=C\c2ccc(-c3ccccc3)cc2)c(=O)n1CC(=O)NCc1ccc2c(c1)OCO2,?,-16%,-5%,-17%,4%,11µM*
COC(=O)[C@H](C(C)C)N(Cc1ccccc1)S(=O)(=O)CCNC1CCCC1,·,·,31%,-3%,?,·
COc1ccc(S(=O)(=O)N(Cc2ccccc2)c2ccccc2C(=O)Nc2ccccc2C(=O)NCc2ccco2)cc1,i,13µM*,-15%,-9%,?,9%

# Assay outcomes deposited in PubChem by National Center for Advancing Translational Sciences (NCATS).
